{"source": "PubChem BioAssay AID1454", "about": "(National Center for Advancing Translational Sciences (NCATS), 2008)", "note": "Screen size: about 130,000 compounds; about 550 (0.42%) were called active. Another 4% or so got no clear call; they are omitted. The sample as a whole holds a higher share of actives than the screen did. Values without a mark were called inactive. Calls follow the shape of the dose curve; as a rule, active = well fitted inhibition curve with a large enough effect; inconclusive = small, poorly fitted or top-dose-only effect, or effect the other way; inactive = flat fitted curve, though single readings scatter. Potency is read from the fitted curve at half-maximal effect."}
{"test": "qHTS Assay for Inhibitors of the ERK Signaling Pathway using a Homogeneous Screening Assay; Stimulation with EGF; also: nearly all actives have a fitted effect of over 55% in size;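 as to activity change, negative = inhibition: plate controls were stimulated vehicle wells for no effect and unstimulated vehicle basal for full effect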", "details": "HEK293-V1b, EGF-stimulated phospho-ERK AlphaScreen; series mostly up to 57.5 µM; activity change, negative = inhibition: at the top concentration", "excerpt": "NIH Chemical Genomics Center [NCGC]\nNIH Molecular Libraries Screening Centers Network [MLSCN]\nAssay Submitter (PI): Dr. Wei Zheng, NCGC/NIH\nThe Ras/extracellular-signal-regulated kinase (ERK) mitogen activated protein (MAP) kinase signaling pathway (ERK1/2 cascade) plays a key role in transmitting signals from the cell surface to the nucleus (Nishida and Gotoh 1993; Chang and Karin, 2001). The cascade is initiated by the small G-protein Ras, which recruits Raf from the cytosol, where activation occurs. Alternatively, this pathway can be activated by elevating intracellular cAMP, or by activation of a receptor tyrosine kinase as epidermal growth factor receptor.\nActivation of the ERK pathway is essential in increased cell division and cell survival. Sustained and constitutive activation of the ERK pathway, however, has been linked to uncontrolled cell proliferation, increased cell survival, and tumor progression. Thus, the ERK has been as an attractive target for cancer chemotherapy in the past few years (Sebolt-Leopold and Herrera, 2004). Given its physiological and pathological importance, assessment of ERK phosphorylation has been broadly performed in both basic research and drug discovery. Most assays for the measurement of ERK phosphorylation use the antibody-based detection methods, such as western blot and ELISA. These assays require multiple reagent additions with cell wash steps and are not suitable for high throughout screening.\nThe current cell-based ERK phosphorylation assay was performed using AlphaScreen platform. AlphaScreen is a two bead-based proximity-dependent chemical energy transfer luminescent assay platform. The assay reagents (ERK SureFire(TM) kit) were supplied from TGR BioSciences (Australia). In the presence of specific antibodies, phosphorylated ERK will bring \"donor\" and \"acceptor\" beads to a proximity range (<200 nm), and subsequently lead a chemical luminescent reaction upon exciting donor beads with 680 nm laser. To exclude the assay-related false positives, we used a biotinylated rabbit IgG to perform counter-screen. The biotinylated antibody mimics the phosphorylated ERK1/2 for bringing streptavidin coated beads and protein-A coated beads to a proximity range for the AlphaScreen detection.\nNCGC Assay Protocol Summary:\nHEK293 cells stably expressing type-1 vasopressin receptor (V1b) were maintained in DMEM medium (Invitrogen, Carlsbad, CA) at 37C under a humidified atmosphere containing 5% CO2 and 95% air. The medium contained 10% FBS, 2 mM L-glutamine, non-essential amino acid, pyruvate and 50 U/ml penicillin and 50 ug/ml streptomycin (Invitrogen). The aliquots of frozen cells were stored at -135C and used for the compound screening. All compounds were screened as titrations from 0.6 nM to 46 uM final concentration. Epidermal growth factor (EGF) was used to stimulate the ERK phosphorylation pathway. The ERK phosphorylation in cells was determined using an AlphaScreen assay kit provided by […]. Data were normalized to the controls for basal activity (DMSO only) and 100% activation (25 nM EGF). AC50 values were determined from concentration-response data modeled with the standard Hill equation.\n(1) Seed 4 ul/well of resuspended frozen HEK293 cells containing 2000 cells in white 1536-well plates for overnight with 1% FBS at 37C under a humidified atmosphere containing 5% CO2 and 95% air.\n(2) Add 23 nL compounds in DMSO solution. The final titration was 0.6 nM to 46 uM.\n(3) Incubate at 37C for 30 min.\n(4) Dispense 0.5uL EGF (25 nM in final)\n(5) Incubate at 37C for 5 min.\n(6) Dispense 0.5uL of 1:2 diluted 5x lysis buffer.\n(7) Incubate at 37C for 10 min.\n(8) Dispense 1.5uL of mixture of activation buffer and reaction buffer with AlphaScreen beads (streptavidin donor beads and protein-A acceptor beads, 10 ng/well for each).\n(9) Incubate at room temperature for 5 hr.\n(10) Detect the assay plate in an EnVision plate reader (PerkinElmer) using the AlphaScreen detection mode.\n[…]"}
{"smiles": "CCCCCCCCCCCCn1ccc(=N)cc1", "Potency": "22.4 µM (active)"}
{"smiles": "COc1ccc(-n2c(O)c(C(C)=Nc3ccc4c(c3)CCC4)c(=O)[nH]c2=O)cc1", "activity change, negative = inhibition": "-0.92%"}
{"smiles": "COC1=C[C@]23CCCN2CCc2cc4c(cc2[C@@H]3[C@@H]1O)OCO4", "activity change, negative = inhibition": "-6.17% [at 11.5 µM]"}
{"smiles": "O=c1[nH]c(=O)n(-c2ccc(F)cc2)c(O)c1C=NCCN1CCCCC1", "activity change, negative = inhibition": "-5%"}
{"smiles": "O=C1CC(=O)N(Cc2ccccc2)C(=O)N1CCCCCCN1C(=O)CC(=O)N(Cc2ccccc2)C1=O", "activity change, negative = inhibition": "-1.77%"}
{"smiles": "N#Cc1c(Cl)c(Cl)c(Cl)c(C#N)c1Cl", "Potency": "3.98 µM (active)"}
{"smiles": "CC(=O)Cc1ccc(OC(C)C)cc1", "activity change, negative = inhibition": "10.3%"}
{"smiles": "CN1CCN(/N=C/c2c[nH]c3ccccc23)CC1", "activity change, negative = inhibition": "-3.79%"}
{"smiles": "C1CC[C@H]([C@@]23C[C@H](C[C@H]4CCCN[C@H]42)[C@@H]2CCCCN2C3)NC1", "activity change, negative = inhibition": "-0.522% [at 11.5 µM]"}
{"smiles": "O=c1[nH]c(=O)n(CCc2ccc(F)cc2)c(O)c1/C=N/N1CCCCC1", "activity change, negative = inhibition": "-5.95%"}
{"smiles": "Cc1cc(-c2n[nH]c(=S)n2-c2ccc(C)c(C)c2)no1", "Potency": "3.98 µM (active)"}
{"smiles": "Fc1ccc(C2N3CCCN23)cc1", "note": "(stereo not given)", "activity change, negative = inhibition": "3.92%"}
{"smiles": "CNC(=O)Nc1ccc(C(O)(C(=O)OC)C(F)(F)F)cc1", "note": "(stereo not given)", "activity change, negative = inhibition": "-23.3%"}
{"smiles": "CCCCC/C=C\\C/C=C\\C/C=C\\C=C\\[C@H](CCCC(=O)O)OO", "activity change, negative = inhibition": "-6.51% [at 11.5 µM]"}
{"smiles": "CCCCC(=O)N/N=C/c1c(O)n(-c2ccccc2)c(=O)[nH]c1=O", "activity change, negative = inhibition": "-2.47%"}
